Results reported in PubChem BioAssay (EPA / NIEHS).
Records with an inconclusive call do not appear. Calls of active or inactive are those of the source. How the source made its calls, unless noted: active means hit-call score of the fitted dose curve at least 0.9, where 1 is the maximum; inactive means score below 0.9.

Experiments:
[1] = CCTE_Simmons_MITO_inhib_resp_rate: CCTE's HepG2 Seahorse XF Respirometric Screening Assay at Inhibited Respiratory State [full ETC block], Simmons Lab (AID 2284006); conditions: actives raise or lower the signal
How it was run: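 This endpoint is the respiration rate remaining after rotenone/antimycin A block, in HepG2 cells on a Seahorse XF96. Chemicals spanned 125 nM–100 uM final, in three biological replicates. OCR was read every 6 minutes for 72 minutes and compared with DMSO vehicle.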

[2] = CCTE_Simmons_MITO_viability: CellTiter-Glo Viability Assessment for CCTE's HepG2 Seahorse XF Respirometric Screening Assay [post-hoc], Simmons Lab (AID 2284007; active means hit-call score of the fitted dose curve at least 0.9, where 1 is the maximum;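 on AC50: cells exposed to chemical for 90 min before the ATP read; actives lower ATP signal relative to DMSO baseline meaning reduced viability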)
How it was run: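 Luciferase-coupled ATP read-out after the Seahorse run: HepG2 cells treated 90 minutes with test chemical, 7-point series of 125 nM–100 uM final, in triplicate biological runs. Vehicle DMSO; dichlone as positive control over 8 concentrations.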

[3] = CCTE_Harrill_HTTr_Viability_MCF7: CCTE's 6-hour Cell Viability Assessment for the High-Throughput Transcriptomics (HTTr) Platform, in MCF-7 cells cultured in DMEM + 10% fetal bovine serum, Harrill Lab (AID 2284010)
How it was run: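 Propidium iodide exclusion, imaged by high-content analysis, gauged viability after a six-hour exposure across eight concentrations. Cells were MCF-7 grown in DMEM with 10% fetal bovine serum; fits run in both directions against DMSO.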

[4] = CCTE_Harrill_HTTr_Apoptosis_MCF7: CCTE's 6-hour Apoptosis Assessment for the High-Throughput Transcriptomics (HTTr) Platform, in MCF-7 cells cultured in DMEM + 10% fetal bovine serum, Harrill Lab (AID 2284011)
How it was run: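 High-content imaging of CellEvent Caspase 3/7 Green signal follows a six-hour exposure, with eight concentrations per chemical. MCF-7 cells grown in DMEM plus 10% fetal bovine serum; activity fitted in both directions against DMSO.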

[5] = CCTE_Shafer_MEA_acute_spike_number: CCTE's Neural Acute Assay for Total Number of Spikes, Shafer Lab (AID 2284008)
How it was run: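 Total spike count from 40 min recordings before and during compound exposure (0.03-40 uM), given as per-well percent change. Cortical cultures from rat, DIV 13 or 15, 37 C; adaptive detection threshold 8x rms noise.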

[6] = CCTE_Shafer_MEA_acute_firing_rate_mean: CCTE's Neural Acute Assay for Mean Firing Rate, Shafer Lab (AID 2284009);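 further: analyzed for loss of signal so actives lower firing rate relative to DMSO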
How it was run: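 Spontaneous spiking of primary rat cortical networks, DIV 13/15, 37 C. Compound 0.03-40 uM, n ≥3 wells; 40 min baseline vs 40 min treated. Endpoint fitted in loss-of-signal direction against DMSO.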

[7] = CCTE_Harrill_HTTr_CellCount_MCF7: CCTE's Cell Proliferation Assessment for the High-Throughput Transcriptomics (HTTr) Platform, Harrill Lab (AID 2284012; active means hit-call score of the fitted dose curve at least 0.9, where 1 is the maximum;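 further: cells exposed to compound for six hours; intended direction is loss of nuclei count meaning fewer cells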)
How it was run: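 Cell count from high-content imaging of Hoechst-labeled nuclei serves as viability/growth readout. Chemicals were applied to MCF-7 cells in eight concentrations for six hours, with fitting in both directions relative to DMSO.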

[8] = CCTE_Shafer_MEA_acute_burst_number: CCTE's Neural Acute Assay for Single-Electrode Bursts, Shafer Lab (AID 2284013)
How it was run: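 Burst totals were derived with adaptive spike detection (8x rms threshold) on filtered signals from rat cortical cultures; change relative to pre-treatment baseline after 40-min compound exposure (0.03-40 uM) was fitted in the negative direction against DMSO.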

[9] = CCTE_Shafer_MEA_acute_burst_duration_mean: CCTE's Neural Acute Assay for Mean Burst Duration, Shafer Lab (AID 2284014);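 further: hits are decreases in mean burst duration relative to DMSO controls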
How it was run: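 Acute exposure of mature rat cortical networks (DIV 13 or 15) grown on microelectrode arrays to 0.03-40 uM compound. Mean burst duration compared with the 40-min pre-dose baseline over a 40-min post-dose recording at 37 C.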

[10] = CCTE_Shafer_MEA_acute_per_burst_spike_number_mean: CCTE's Neural Acute Assay for Average Number of Spikes Per Burst, Shafer Lab (AID 2284015);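 further: hits are decreases in mean spikes per burst versus baseline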
How it was run: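 Rat primary cortical neurons on 48-well MEAs (DIV 13 or 15) were treated with 0.03-40 uM compound at 37 C. Mean spikes per burst over 40 min were recorded before and after exposure and expressed as percent change from baseline, relative to DMSO.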

[11] = CCTE_Shafer_MEA_acute_interburst_interval_mean: CCTE's Neural Acute Assay for Mean Interburst Interval, Shafer Lab (AID 2284016);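 further: percent change of mean interburst interval versus each well's own pre-dose baseline; curves fitted for decrease in interburst interval relative to DMSO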
How it was run: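 Rat primary cortical neurons on 48-well MEAs at DIV 13 or 15 were exposed acutely to 0.03-40 uM. Spikes detected at 8x rms noise, 37 C. Mean interburst interval from 40 min recordings expressed as percent change from 40 min pre-treatment baseline.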

[12] = CCTE_Shafer_MEA_acute_burst_percentage_mean: CCTE's Neural Acute Assay for Percentage of Spikes in a Burst, Shafer Lab (AID 2284017);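 on AC50: curve fitted for loss of signal so potency reflects decreased burst percentage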
How it was run: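 Primary rat cortical neurons on 48-well MEA plates, treated on DIV 13 or 15 at 0.03-40 uM. Spikes detected at 8x rms noise at 37C; percent change from 40-min baseline to 40-min post-dose recording, fitted versus DMSO.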

[13] = CCTE_Shafer_MEA_acute_per_network_burst_spike_number_mean: CCTE's Neural Acute Assay for Average Number of Spikes in a Network Burst, Shafer Lab (AID 2284019)
How it was run: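 Acute exposure of rat primary cortical networks (DIV 13/15) on MEAs; adaptive spike detection at 8x rms noise, 37 C. Percent change in spikes per network burst after 40 min with compound (0.03-40 uM), negative direction vs DMSO.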

[14] = CCTE_Shafer_MEA_acute_per_network_burst_spike_number_std: CCTE's Neural Acute Assay for Standard Deviation of Number of Spikes in a Network Burst, Shafer Lab (AID 2284020);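 further: fitted for decrease in spike-number SD versus DMSO so actives lower it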
How it was run: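 Acute MEA exposure, rat cortical neurons, 0.03-40 uM. Per-well % change versus own baseline; DMSO as negative control.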

[15] = CCTE_Shafer_MEA_acute_per_network_burst_electrodes_number_mean: CCTE's Neural Acute Assay for Mean Number of Electrodes in a Network Burst, Shafer Lab (AID 2284021);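 further: curves fitted for decreases only so hits reduce electrodes per burst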
How it was run: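 Percent change from baseline was computed as mean electrode count per network burst, comparing 40 min recordings before and during compound (0.03-40 uM) exposure. Cultures were rat cortical neurons at DIV 13 or 15, recorded on MEAs at 37 C with an adaptive 8x rms threshold.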

[16] = CCTE_Shafer_MEA_acute_network_burst_percentage: CCTE's Neural Acute Assay for Percentage of Network Bursts, Shafer Lab (AID 2284022);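 further: curves fitted for loss so actives lower network burst percentage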
How it was run: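 Network burst percentage (spikes in network bursts divided by total spikes) recorded at 37 C over 40 min baseline and 40 min after compound, 0.03-40 uM, in rat cortical cultures at DIV 13 or 15. Analysed as percent change from baseline versus DMSO.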

[17] = CCTE_Shafer_MEA_acute_cross_correlation_HWHM: CCTE's Neural Acute Assay for Cross Correlation at Half Width at Half Maximum, Shafer Lab (AID 2284026);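 further: spontaneous network firing of rat primary cortical neurons on multiwell microelectrode arrays; percent change per well from pre-dose baseline in spike cross-correlogram half width; hits are a decrease in cross-correlogram half width relative to DMSO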
How it was run: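 Per-well percent change in cross-correlogram half width at half maximum, derived from 40-min recordings before and after compound (0.03-40 uM) at 37 C. Cultures were rat cortical neurons, DIV 13 or 15, with adaptive spike detection at 8x rms.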

[18] = CCTE_Shafer_MEA_acute_synchrony_index: CCTE's Neural Acute Assay for Synchrony, Shafer Lab (AID 2284027);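 further: network synchrony index of spontaneous spiking in primary rat cortical neurons on MEAs; fitted for loss of signal so actives lower synchrony relative to DMSO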
How it was run: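 The synchrony index is taken as percent change per well between a 40 min baseline and a 40 min recording with compound (0.03–40 uM), at 37C. Rat cortical cultures on multiwell MEAs at DIV 13 or 15, spike threshold 8× rms noise.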

**Q.** What does the source list for `Nc1cccc(N)c1`?
**A.** AC50 [1]: 28.7 µM (active); outcome [2]: inactive; outcome [3]: inactive; outcome [4]: inactive

**Q.** What does the source list for `Cn1c(=O)cc(Oc2ccc(F)cc2F)c2cnc(NCC(C)(C)O)nc21`?
**A.** outcome [1]: inactive; outcome [2]: inactive; outcome [3]: inactive; outcome [4]: inactive

**Q.** Which results are given for `COc1ccc2sc(C(=O)Nc3nnn[nH]3)c(OC(C)C)c2c1`?
**A.** outcome [1]: inactive; outcome [5]: inactive; outcome [6]: inactive; outcome [3]: inactive; outcome [4]: inactive; outcome [7]: inactive; outcome [8]: inactive; outcome [9]: inactive; outcome [10]: inactive; outcome [11]: inactive; outcome [12]: inactive; outcome [13]: inactive; outcome [14]: inactive; outcome [15]: inactive; outcome [16]: inactive; outcome [17]: inactive; outcome [18]: inactive

**Q.** For `O=C(O)c1cccc(N(Cc2cccnc2)c2ccc(OC(F)F)c(OC(F)F)c2)c1`, which outcome [1] is on record?
**A.** Its outcome is “inactive”.

**Q.** What about the AC50 [2] of the same molecule?
**A.** The AC50 was 10.7 µM (active).

**Q.** What about the outcome [3] of the same molecule?
**A.** Its outcome is “inactive”.

**Q.** And the outcome [4]?
**A.** The outcome was “inactive”.

**Q.** What about the outcome [7] of the same molecule?
**A.** The outcome was “inactive”.

**Q.** Which outcome [1] does the source give for `C=CCCCCCCCCC(=O)O` here?
**A.** The outcome was “inactive”.

**Q.** And the outcome [2]?
**A.** Its outcome is “inactive”.

**Q.** Which outcome [1] does the source give for `CCn1nc(Cc2ccccc2)cc1C1CCN(C[C@H]2C[C@H](N(C)[C@@H](C(=O)O)C(C)C)C[C@@H]2c2cccc(F)c2)CC1` here?
**A.** Its outcome is “inactive”.

**Q.** What about the outcome [3] of the same molecule?
**A.** The outcome was “inactive”.

**Q.** What about the outcome [4] of the same molecule?
**A.** Its outcome is “inactive”.

**Q.** And the outcome [7]?
**A.** Its outcome is “inactive”.

**Q.** Which results are given for `CCCN(C1CCN(C(=O)C2CCNCC2)CC1)[C@@H]1CCc2ccc(OC)cc2C1`?
**A.** outcome [5]: inactive; outcome [6]: inactive; outcome [3]: inactive; outcome [4]: inactive; outcome [7]: inactive; outcome [8]: inactive; outcome [9]: inactive; outcome [10]: inactive; outcome [11]: inactive; AC50 [12]: 11.3 µM (active); outcome [13]: inactive; outcome [14]: inactive; AC50 [15]: 5 µM (active); AC50 [16]: 7.55 µM (active); outcome [17]: inactive; AC50 [18]: 17.7 µM (active)

**Q.** Which results are given for `CC(C)CC(C)(O)C#CC(C)(O)CC(C)C` (stereo not given)?
**A.** outcome [1]: inactive; outcome [2]: inactive; outcome [3]: inactive; outcome [4]: inactive

**Q.** With `CCOC(=O)c1ccc(C2CCC(NC[C@H](O)COc3ccc(O)c(NS(C)(=O)=O)c3)CC2)cc1` (stereo not given in full) as the molecule, how does the outcome [1] read?
**A.** The outcome was “inactive”.

**Q.** And the outcome [5]?
**A.** Its outcome is “inactive”.

**Q.** What about the outcome [6] of the same molecule?
**A.** Its outcome is “inactive”.

**Q.** And the outcome [3]?
**A.** The outcome was “inactive”.

**Q.** What about the outcome [4] of the same molecule?
**A.** Its outcome is “inactive”.

**Q.** And the outcome [7]?
**A.** The outcome was “inactive”.

**Q.** What about the outcome [8] of the same molecule?
**A.** The outcome was “inactive”.

**Q.** And the outcome [9]?
**A.** The outcome was “inactive”.

**Q.** And the outcome [10]?
**A.** Its outcome is “inactive”.

**Q.** And the outcome [11]?
**A.** The outcome was “inactive”.

**Q.** And the AC50 [12]?
**A.** Its AC50 is 30.2 µM (active).

**Q.** And the outcome [13]?
**A.** Its outcome is “inactive”.

**Q.** What about the outcome [14] of the same molecule?
**A.** The outcome was “inactive”.

**Q.** What about the outcome [15] of the same molecule?
**A.** Its outcome is “inactive”.

**Q.** And the outcome [16]?
**A.** Its outcome is “inactive”.

**Q.** What about the outcome [17] of the same molecule?
**A.** The outcome was “inactive”.

**Q.** And the AC50 [18]?
**A.** Its AC50 is 28.8 µM (active).

**Q.** What does the source list for `O=C(CCCCCCCCc1cccnc1)N1CCC(C=C(c2ccccc2)c2ccccc2)CC1`?
**A.** outcome [1]: inactive; outcome [3]: inactive; outcome [4]: inactive

**Q.** What does the source list for `COc1ccc(/C=C/S(=O)(=O)NC(=O)c2ccc(C)cc2Cl)cc1`?
**A.** outcome [1]: inactive; outcome [3]: inactive; outcome [4]: inactive

**Q.** For `Cn1cnc([N+](=O)[O-])c1Sc1ncnc2nc[nH]c12`, which outcome [5] is on record?
**A.** The outcome was “inactive”.

**Q.** What about the outcome [6] of the same molecule?
**A.** The outcome was “inactive”.

**Q.** What about the outcome [3] of the same molecule?
**A.** Its outcome is “inactive”.

**Q.** What about the outcome [4] of the same molecule?
**A.** Its outcome is “inactive”.

**Q.** And the outcome [7]?
**A.** The outcome was “inactive”.

**Q.** What about the outcome [8] of the same molecule?
**A.** The outcome was “inactive”.

**Q.** What about the outcome [9] of the same molecule?
**A.** Its outcome is “inactive”.

**Q.** What about the outcome [10] of the same molecule?
**A.** The outcome was “inactive”.

**Q.** And the outcome [11]?
**A.** The outcome was “inactive”.

**Q.** And the outcome [12]?
**A.** The outcome was “inactive”.

**Q.** And the outcome [13]?
**A.** Its outcome is “inactive”.

**Q.** And the outcome [14]?
**A.** Its outcome is “inactive”.

**Q.** What about the outcome [15] of the same molecule?
**A.** Its outcome is “inactive”.

**Q.** And the outcome [16]?
**A.** The outcome was “inactive”.

**Q.** What about the outcome [17] of the same molecule?
**A.** Its outcome is “inactive”.

**Q.** And the outcome [18]?
**A.** Its outcome is “inactive”.
